Key:
Experiment in all cases: DAPPL (digital affinity profiling via proximity ligation, sequencing); 10 mM Tris-HCl pH 7.5, 50 mM NaCl, 1 mM DTT, 4% glycerol, room temperature, 30 min; GST-TFs on glutathione beads, 16-mer random dsDNA library, 0.1% formaldehyde crosslink after washing; high values mean tight binding
FEV = biological target: T1, FEV (Homo sapiens, UniProt Q99581 1-238); conditions: protein: recombinant; tags: N-terminal GST; dsDNA, one strand shown
T1 sequence: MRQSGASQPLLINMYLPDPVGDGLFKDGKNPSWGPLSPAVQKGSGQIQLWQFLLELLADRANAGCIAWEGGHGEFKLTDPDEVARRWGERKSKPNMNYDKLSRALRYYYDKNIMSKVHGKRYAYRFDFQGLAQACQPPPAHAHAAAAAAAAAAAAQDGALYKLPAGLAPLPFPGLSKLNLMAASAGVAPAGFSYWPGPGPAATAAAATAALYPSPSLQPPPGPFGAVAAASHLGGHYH
In short: (§1)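 Pools of DNA-barcoded human transcription factors, expressed in yeast as GST fusions on glutathione beads and combined with a tag-only sample, were incubated with 200 nmole of a 16-mer random double-stranded DNA library. Incubation took 30 min at room temperature in Tris/NaCl/DTT/glycerol buffer and was followed by washing, 0.1% formaldehyde crosslinking, proximity ligation (BsaI/T4 ligase, 1 h, 37 °C), PCR amplification and sequencing on an Illumina NextSeq500. Binding signal is the ratio of a hexamer's read frequency for a factor to its frequency for the tag-only sample.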

ETV5 = ETV5 (Homo sapiens, UniProt P41161 1-510); conditions: protein: recombinant; tags: N-terminal GST; dsDNA, one strand shown
In short: as §1

HSF1 = HSF1 (Homo sapiens, UniProt Q00613 1-529); conditions: protein: recombinant; tags: N-terminal GST; chain copies: 3; dsDNA, one strand shown
In short: as §1

SPIC = biological target: T2, SPIC (Homo sapiens, UniProt Q8N5J4 1-248); conditions: protein: recombinant; tags: N-terminal GST; dsDNA, one strand shown
T2 sequence: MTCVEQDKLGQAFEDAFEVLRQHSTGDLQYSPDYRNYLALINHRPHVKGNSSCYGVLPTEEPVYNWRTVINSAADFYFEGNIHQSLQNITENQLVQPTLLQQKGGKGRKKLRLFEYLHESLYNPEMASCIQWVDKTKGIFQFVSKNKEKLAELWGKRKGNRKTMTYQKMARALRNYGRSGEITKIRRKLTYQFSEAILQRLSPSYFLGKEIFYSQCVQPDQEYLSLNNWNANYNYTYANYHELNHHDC
In short: as §1

ELF4 = ELF4 (Homo sapiens, UniProt Q99607 1-663); conditions: protein: recombinant; tags: N-terminal GST; dsDNA, one strand shown
In short: as §1

ELK4 = biological target: T3, ELK4 (Homo sapiens, UniProt P28324-2 1-405); conditions: protein: recombinant; tags: N-terminal GST; dsDNA, one strand shown
T3 sequence: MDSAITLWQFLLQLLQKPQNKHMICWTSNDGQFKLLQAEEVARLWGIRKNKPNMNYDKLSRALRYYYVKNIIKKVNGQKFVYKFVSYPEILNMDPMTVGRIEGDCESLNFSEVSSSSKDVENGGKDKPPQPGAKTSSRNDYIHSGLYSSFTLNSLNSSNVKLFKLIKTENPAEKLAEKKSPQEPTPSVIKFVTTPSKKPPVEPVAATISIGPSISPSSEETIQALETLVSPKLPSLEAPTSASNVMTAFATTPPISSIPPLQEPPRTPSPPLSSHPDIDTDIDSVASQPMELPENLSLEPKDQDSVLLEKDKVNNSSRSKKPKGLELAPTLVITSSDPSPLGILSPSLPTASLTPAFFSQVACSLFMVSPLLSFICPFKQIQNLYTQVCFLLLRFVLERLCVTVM
In short: as §1

ETV2 = biological target: T4, ETV2 (Homo sapiens, UniProt O00321 1-342); conditions: protein: recombinant; tags: N-terminal GST; dsDNA, one strand shown
T4 sequence: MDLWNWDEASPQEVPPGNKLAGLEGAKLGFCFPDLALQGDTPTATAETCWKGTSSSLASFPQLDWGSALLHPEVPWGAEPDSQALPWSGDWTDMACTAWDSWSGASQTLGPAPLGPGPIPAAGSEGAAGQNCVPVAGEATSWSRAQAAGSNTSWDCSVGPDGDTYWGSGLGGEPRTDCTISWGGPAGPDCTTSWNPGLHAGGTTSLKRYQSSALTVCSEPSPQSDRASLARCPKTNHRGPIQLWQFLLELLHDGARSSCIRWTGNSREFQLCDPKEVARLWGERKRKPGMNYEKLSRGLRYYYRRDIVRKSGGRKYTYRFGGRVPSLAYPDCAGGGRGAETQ
In short: as §1

ELF3 = biological target: T5, ELF3 (Homo sapiens, UniProt P78545 1-371); conditions: protein: recombinant; tags: N-terminal GST; dsDNA, one strand shown
T5 sequence: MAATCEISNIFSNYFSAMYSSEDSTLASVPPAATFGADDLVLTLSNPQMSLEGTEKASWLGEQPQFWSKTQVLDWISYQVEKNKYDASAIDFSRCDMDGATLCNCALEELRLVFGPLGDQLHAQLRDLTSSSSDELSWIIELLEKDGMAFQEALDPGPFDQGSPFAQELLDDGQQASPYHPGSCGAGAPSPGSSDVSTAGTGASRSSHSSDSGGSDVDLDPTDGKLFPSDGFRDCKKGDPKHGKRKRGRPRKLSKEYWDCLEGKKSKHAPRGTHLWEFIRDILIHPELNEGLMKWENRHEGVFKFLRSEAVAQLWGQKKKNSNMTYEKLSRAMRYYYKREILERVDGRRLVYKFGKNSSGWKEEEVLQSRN
In short: as §1

CRX = CRX (Homo sapiens, UniProt O43186 1-299); conditions: protein: recombinant; tags: N-terminal GST; dsDNA, one strand shown
In short: as §1

ETV1 = ETV1 (Homo sapiens, UniProt P50549 1-477); conditions: protein: recombinant; tags: N-terminal GST; dsDNA, one strand shown
In short: as §1

ERF = biological target: T6, ERF (Homo sapiens, UniProt P50548 1-548); conditions: protein: recombinant; tags: N-terminal GST; dsDNA, one strand shown
T6 sequence: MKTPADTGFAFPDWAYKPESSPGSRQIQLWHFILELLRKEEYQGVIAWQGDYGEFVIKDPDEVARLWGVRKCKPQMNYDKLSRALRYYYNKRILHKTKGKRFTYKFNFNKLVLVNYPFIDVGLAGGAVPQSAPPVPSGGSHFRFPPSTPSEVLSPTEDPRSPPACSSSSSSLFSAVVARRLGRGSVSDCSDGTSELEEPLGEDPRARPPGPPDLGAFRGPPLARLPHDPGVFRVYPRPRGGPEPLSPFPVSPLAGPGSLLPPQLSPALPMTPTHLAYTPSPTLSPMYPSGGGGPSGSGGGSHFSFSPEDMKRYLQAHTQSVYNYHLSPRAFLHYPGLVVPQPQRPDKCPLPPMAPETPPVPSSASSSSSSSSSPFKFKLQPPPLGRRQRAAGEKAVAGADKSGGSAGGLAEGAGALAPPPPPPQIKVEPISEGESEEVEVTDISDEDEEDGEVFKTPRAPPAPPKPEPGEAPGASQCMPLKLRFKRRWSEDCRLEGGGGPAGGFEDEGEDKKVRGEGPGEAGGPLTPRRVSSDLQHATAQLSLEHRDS
In short: as §1

ETV3L = biological target: T7, ETV3L (Homo sapiens, UniProt Q6ZN32 1-361); conditions: protein: recombinant; tags: N-terminal GST; dsDNA, one strand shown
T7 sequence: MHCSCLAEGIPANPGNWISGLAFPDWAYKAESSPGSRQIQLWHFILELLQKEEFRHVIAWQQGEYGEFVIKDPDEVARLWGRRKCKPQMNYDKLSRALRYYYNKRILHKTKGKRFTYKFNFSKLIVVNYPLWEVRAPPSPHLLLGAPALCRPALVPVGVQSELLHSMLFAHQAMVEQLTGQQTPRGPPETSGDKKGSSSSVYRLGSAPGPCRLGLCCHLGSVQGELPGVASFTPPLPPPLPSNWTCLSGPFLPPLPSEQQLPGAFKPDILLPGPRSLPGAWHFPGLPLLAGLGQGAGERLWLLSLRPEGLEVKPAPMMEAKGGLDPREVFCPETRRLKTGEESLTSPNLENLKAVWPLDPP
In short: as §1

ETS2 = biological target: T8, ETS2 (Homo sapiens, UniProt P15036 1-469); conditions: protein: recombinant; tags: N-terminal GST; dsDNA, one strand shown
T8 sequence: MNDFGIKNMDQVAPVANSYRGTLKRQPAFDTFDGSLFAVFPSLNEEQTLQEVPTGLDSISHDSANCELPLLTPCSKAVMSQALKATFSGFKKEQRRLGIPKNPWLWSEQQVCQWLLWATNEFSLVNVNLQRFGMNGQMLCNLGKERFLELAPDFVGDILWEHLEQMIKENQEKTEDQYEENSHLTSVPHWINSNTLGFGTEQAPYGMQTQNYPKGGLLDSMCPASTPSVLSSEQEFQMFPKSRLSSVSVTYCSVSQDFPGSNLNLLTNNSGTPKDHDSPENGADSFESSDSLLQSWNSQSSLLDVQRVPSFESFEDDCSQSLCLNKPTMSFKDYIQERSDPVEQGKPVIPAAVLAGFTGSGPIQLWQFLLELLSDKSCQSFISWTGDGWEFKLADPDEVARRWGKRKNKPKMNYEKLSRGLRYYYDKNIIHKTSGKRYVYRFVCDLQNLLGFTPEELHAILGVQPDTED
In short: as §1

SPDEF = biological target: T9, SPDEF (Homo sapiens, UniProt O95238 1-335); conditions: protein: recombinant; tags: N-terminal GST; dsDNA, one strand shown
T9 sequence: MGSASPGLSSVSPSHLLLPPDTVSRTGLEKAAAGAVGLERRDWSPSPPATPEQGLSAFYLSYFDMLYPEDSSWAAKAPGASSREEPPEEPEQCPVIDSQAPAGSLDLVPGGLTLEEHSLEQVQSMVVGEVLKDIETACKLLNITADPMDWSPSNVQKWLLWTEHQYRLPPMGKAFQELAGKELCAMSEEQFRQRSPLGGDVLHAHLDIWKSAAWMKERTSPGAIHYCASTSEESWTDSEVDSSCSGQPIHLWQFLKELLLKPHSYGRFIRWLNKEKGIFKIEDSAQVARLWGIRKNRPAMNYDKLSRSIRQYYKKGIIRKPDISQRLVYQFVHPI
In short: as §1

ETV7 = biological target: T10, ETV7 (Homo sapiens, UniProt Q9Y603 1-341); conditions: protein: recombinant; tags: N-terminal GST; dsDNA, one strand shown
T10 sequence: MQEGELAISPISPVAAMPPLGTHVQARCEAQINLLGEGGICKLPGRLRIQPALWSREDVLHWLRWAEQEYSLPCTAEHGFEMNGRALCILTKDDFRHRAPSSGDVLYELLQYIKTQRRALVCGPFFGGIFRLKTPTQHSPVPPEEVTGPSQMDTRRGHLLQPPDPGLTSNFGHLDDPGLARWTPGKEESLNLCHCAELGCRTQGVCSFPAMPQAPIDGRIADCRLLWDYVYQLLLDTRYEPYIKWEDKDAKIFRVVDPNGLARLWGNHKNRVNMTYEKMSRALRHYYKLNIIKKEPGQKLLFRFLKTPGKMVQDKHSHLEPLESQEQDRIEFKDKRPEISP
In short: as §1

ELF5 = biological target: T11, ELF5 (Homo sapiens, UniProt Q9UKW6-2 1-255); conditions: protein: recombinant; tags: N-terminal GST; dsDNA, one strand shown
T11 sequence: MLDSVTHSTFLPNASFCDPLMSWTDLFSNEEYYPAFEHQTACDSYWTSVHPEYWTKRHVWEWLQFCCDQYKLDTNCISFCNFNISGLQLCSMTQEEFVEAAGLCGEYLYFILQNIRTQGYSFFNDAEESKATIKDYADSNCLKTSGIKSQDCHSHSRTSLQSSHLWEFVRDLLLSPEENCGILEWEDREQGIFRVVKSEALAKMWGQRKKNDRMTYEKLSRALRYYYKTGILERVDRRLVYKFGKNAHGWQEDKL
In short: as §1

ETV3 = biological target: T12, ETV3 (Homo sapiens, UniProt P41162-2 1-143); conditions: protein: recombinant; tags: N-terminal GST; dsDNA, one strand shown
T12 sequence: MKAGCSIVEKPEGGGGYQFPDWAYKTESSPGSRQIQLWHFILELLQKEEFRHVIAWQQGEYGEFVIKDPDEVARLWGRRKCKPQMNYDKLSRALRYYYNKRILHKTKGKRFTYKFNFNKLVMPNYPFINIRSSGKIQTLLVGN
In short: as §1

ETV6 = ETV6 (Homo sapiens, UniProt P41212 1-452); conditions: protein: recombinant; tags: N-terminal GST; dsDNA, one strand shown
In short: as §1

Chain of CRX (O43186 whole entry): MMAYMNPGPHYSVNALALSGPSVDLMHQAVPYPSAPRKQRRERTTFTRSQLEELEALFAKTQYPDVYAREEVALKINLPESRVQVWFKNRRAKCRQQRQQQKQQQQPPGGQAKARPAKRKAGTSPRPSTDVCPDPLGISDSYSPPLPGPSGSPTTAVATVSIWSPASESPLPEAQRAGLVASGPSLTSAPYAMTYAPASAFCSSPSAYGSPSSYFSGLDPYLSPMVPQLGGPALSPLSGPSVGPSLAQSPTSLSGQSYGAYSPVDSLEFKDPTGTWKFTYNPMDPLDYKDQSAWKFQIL
Chain of HSF1 (Q00613 whole entry): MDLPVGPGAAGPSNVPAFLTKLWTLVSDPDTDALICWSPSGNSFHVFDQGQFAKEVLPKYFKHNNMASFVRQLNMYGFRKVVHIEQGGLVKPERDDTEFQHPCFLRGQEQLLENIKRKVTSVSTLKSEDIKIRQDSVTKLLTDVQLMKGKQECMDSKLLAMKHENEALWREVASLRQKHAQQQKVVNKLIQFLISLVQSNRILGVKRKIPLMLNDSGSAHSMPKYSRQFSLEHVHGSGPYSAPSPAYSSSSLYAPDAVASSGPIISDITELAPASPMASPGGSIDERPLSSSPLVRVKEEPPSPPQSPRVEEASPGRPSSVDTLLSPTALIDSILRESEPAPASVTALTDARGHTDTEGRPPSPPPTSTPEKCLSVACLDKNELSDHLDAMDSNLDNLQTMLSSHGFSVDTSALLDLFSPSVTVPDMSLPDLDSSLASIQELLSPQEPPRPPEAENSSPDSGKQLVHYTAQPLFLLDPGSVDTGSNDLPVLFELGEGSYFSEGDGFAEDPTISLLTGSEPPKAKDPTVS
Chain of ETV6 (P41212 whole entry): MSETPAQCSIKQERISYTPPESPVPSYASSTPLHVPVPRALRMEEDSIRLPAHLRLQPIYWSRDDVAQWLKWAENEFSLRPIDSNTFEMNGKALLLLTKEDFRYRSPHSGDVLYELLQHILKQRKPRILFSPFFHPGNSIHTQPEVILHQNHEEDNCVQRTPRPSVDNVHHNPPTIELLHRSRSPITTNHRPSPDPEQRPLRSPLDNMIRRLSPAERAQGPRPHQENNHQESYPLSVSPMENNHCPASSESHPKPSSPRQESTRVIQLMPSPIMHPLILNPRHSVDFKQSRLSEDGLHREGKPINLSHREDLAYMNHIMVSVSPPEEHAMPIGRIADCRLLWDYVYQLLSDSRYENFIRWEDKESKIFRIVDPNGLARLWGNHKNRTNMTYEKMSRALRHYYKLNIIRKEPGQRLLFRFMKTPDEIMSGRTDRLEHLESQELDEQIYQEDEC
Chain of ELF4 (Q99607 whole entry): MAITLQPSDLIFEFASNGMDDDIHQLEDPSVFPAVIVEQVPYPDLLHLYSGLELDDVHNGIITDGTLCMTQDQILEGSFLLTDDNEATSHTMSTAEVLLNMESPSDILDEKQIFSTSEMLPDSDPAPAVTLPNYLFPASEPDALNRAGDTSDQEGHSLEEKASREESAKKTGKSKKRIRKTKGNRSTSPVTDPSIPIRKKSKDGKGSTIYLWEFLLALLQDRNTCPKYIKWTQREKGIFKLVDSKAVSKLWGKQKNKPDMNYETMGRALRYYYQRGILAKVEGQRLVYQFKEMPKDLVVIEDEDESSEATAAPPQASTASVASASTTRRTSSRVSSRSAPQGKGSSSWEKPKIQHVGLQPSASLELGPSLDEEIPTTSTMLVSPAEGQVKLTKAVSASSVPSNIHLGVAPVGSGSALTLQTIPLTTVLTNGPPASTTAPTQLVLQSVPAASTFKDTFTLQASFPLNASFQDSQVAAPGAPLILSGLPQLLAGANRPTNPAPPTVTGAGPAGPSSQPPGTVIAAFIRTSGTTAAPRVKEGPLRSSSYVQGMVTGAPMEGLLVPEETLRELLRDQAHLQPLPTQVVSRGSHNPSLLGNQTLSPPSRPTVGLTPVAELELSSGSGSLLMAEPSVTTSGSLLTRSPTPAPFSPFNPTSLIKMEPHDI
Chain of ETV5 (P41161 whole entry): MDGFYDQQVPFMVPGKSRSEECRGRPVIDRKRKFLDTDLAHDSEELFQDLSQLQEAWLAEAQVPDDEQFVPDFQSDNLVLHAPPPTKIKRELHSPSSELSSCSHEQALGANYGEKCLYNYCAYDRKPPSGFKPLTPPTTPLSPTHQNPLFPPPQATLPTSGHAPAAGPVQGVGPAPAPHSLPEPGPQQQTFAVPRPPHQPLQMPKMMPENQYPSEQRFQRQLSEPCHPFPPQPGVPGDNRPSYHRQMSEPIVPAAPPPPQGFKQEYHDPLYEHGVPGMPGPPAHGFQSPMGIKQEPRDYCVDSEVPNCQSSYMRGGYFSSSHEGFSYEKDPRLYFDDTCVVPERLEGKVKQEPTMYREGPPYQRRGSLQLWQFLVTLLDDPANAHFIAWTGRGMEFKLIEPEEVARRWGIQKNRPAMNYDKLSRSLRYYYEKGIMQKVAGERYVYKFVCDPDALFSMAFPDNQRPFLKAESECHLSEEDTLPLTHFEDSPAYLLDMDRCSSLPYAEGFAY
Chain of ETV1 (P50549 whole entry): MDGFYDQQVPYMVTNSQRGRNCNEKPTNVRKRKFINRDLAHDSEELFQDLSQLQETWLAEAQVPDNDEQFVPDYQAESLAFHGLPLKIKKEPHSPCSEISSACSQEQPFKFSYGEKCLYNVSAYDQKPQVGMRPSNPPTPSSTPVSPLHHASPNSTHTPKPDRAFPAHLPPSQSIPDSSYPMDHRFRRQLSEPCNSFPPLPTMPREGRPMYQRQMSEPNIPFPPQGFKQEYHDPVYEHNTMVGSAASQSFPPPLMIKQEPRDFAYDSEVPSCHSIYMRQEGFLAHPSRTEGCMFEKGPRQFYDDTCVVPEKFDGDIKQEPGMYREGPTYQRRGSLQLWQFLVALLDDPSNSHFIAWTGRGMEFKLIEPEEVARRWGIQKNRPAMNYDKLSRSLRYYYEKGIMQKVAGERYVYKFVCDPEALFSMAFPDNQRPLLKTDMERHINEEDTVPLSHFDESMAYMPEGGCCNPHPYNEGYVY

TGTTTC
binding signal (FEV): 1.97 fold enrichment (6-mer frequency, TF over GST control)
binding signal (ETV5): 1.83 fold enrichment (6-mer frequency, TF over GST control)
binding signal (HSF1): 1.43 fold enrichment (6-mer frequency, TF over GST control)
binding signal (SPIC): 1.49 fold enrichment (6-mer frequency, TF over GST control)
binding signal (ELF4): 1.73 fold enrichment (6-mer frequency, TF over GST control)
binding signal (ELK4): 1.55 fold enrichment (6-mer frequency, TF over GST control)
binding signal (ETV2): 1.69 fold enrichment (6-mer frequency, TF over GST control)
binding signal (ELF3): 1.68 fold enrichment (6-mer frequency, TF over GST control)
binding signal (CRX): 1.17 fold enrichment (6-mer frequency, TF over GST control)
binding signal (ETV1): 1.84 fold enrichment (6-mer frequency, TF over GST control)
binding signal (ERF): 1.86 fold enrichment (6-mer frequency, TF over GST control)
binding signal (ETV3L): 1.84 fold enrichment (6-mer frequency, TF over GST control)
binding signal (ETS2): 1.79 fold enrichment (6-mer frequency, TF over GST control)
binding signal (SPDEF): 1.81 fold enrichment (6-mer frequency, TF over GST control)
binding signal (ETV7): 1.89 fold enrichment (6-mer frequency, TF over GST control)
binding signal (ELF5): 2.08 fold enrichment (6-mer frequency, TF over GST control)
binding signal (ETV3): 1.83 fold enrichment (6-mer frequency, TF over GST control)
binding signal (ETV6): 1.95 fold enrichment (6-mer frequency, TF over GST control)

From publication PMC7862700, “An all-to-all approach to the identification of sequence-specific readers for epigenetic DNA modifications on cytosine”
